In PubChem BioAssay (NCI):
This is part of a sample that, as a whole, favours compounds with a hit. Of some 79,000 tested, about 15% had one in any assay. Values without a mark were called inactive. Activity calls are given as the source filed them. Cut-off read from the data, not from the text of the source: active = growth inhibition above about 70%; inactive = the rest. Where a SMILES comes first, the peptide text is derived from it. The star is where a group is joined. Cbz = O=C(OCc1ccccc1)*; For = O=C*

What was measured:
[1] = NCI Yeast Anticancer Drug Screen. Data for the rad50 strain (AID 155);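 note: 0% = growth of vehicle-only cultures of the same strain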; conditions: S. cerevisiae rad50 strain growth inhibition; at 50.0 µM; hits give high values
How it was run: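 DNA repair mutant yeast, compound exposure, growth read-out; inhibition is taken relative to vehicle.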

[2] = NCI Yeast Anticancer Drug Screen. Data for the mec2-1 strain (AID 157); conditions: S. cerevisiae mec2-1 strain, at 50.0 µM, hits give high values
How it was run: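 Mutant yeast (mec2-1) grown with compound; growth inhibition relative to vehicle control reported.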

[3] = NCI Yeast Anticancer Drug Screen. Data for the sgs1 mgt1 strain (AID 161);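 note: 0% = growth of cultures given vehicle only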; conditions: S. cerevisiae sgs1 mgt1 strain, at 50.0 µM, hits give high values
How it was run: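 Compounds are added to genetically altered yeast, and growth is compared with cultures given vehicle alone to give percent inhibition.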

[4] = NCI Yeast Anticancer Drug Screen. Data for the cln2 rad14 strain (AID 165);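 note: 0% = growth equal to vehicle treated cultures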; conditions: S. cerevisiae cln2 rad14 strain, at 50.0 µM, hits give high values
How it was run: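 Readout is yeast growth inhibition versus vehicle-treated controls, using a strain with cln2 and rad14 alterations exposed to compound.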

[5] = NCI Yeast Anticancer Drug Screen. Data for the bub3 strain (AID 167); conditions: S. cerevisiae bub3 mutant strain, at 50.0 µM, hits give high values
How it was run: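 In this screen, a yeast mutant lacking normal mitotic checkpoint function is challenged with compound. Relative growth versus vehicle gives the inhibition value.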

[6] = NCI Yeast Anticancer Drug Screen. Data for the mlh1 rad18 strain (AID 175); conditions: S. cerevisiae mlh1 rad18 strain growth inhibition; at 50.0 µM; hits give high values
How it was run: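 Genetically defined yeast (DNA repair-deficient) exposed to compounds; growth inhibition determined relative to vehicle.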

Row | Compound | growth inhibition [1] | growth inhibition [2] | growth inhibition [3] | growth inhibition [4] | growth inhibition [5] | growth inhibition [6]
1 | Cc1ccc(OP2(Oc3ccc(C)cc3)=NP(Oc3ccc(C)cc3)(Oc3ccc(C)cc3)=NP(Oc3ccc(C)cc3)(Oc3ccc(C)cc3)=N2)cc1 | 10.6% | -4.15% | -17.6% | -4.5% | 2.7% | 0.4%
2 | [Fe+2].[Fe+2].c1ccc2c(c1)-c1nc-2nc2[n-]c(nc3nc(nc4[n-]c(n1)c1ccccc41)-c1ccccc1-3)c1cc3c4nc5nc(nc6[n-]c(nc7nc(nc([n-]4)c3cc21)-c1ccccc1-7)c1ccccc61)-c1ccccc1-5 | -5.95% | -18.9% | -14.2% | -23% | 6.75% | 2.35%
3 | Cc1ccc(C)c(NC(=O)Nc2cccc(Cl)c2)c1 | -6.1% | 21.2% | -5.85% | -4.95% | 9.4% | -7.65%
4 | O=CC1N=C1c1ccccc1 (stereo not given) | 9.4% | -0.05% | 0.65% | 18.3% | 25.9% | 16.1%
5 | O=c1[nH]c2ccccc2nc1/C=C/n1c(=S)[nH]c2ccccc21 | -31.4% | -28.2% | -46.4% | -16.6% | -33.5% | -20.7%
6 | C[n+]1c(/C=C/c2ccc3c(c2)OCO3)ccc2ccccc21 | 1.55% | -0.2% | 22% | 6% | 14.1% | 14.2%
7 | Cc1cc(N=[N+]=[N-])c2ccc(Cl)cc2n1 | -8.15% | 1.05% | -5.55% | -47% | 8.55% | 33.1%
8 | CC(C)(C)c1ccc(-c2cc3nc(-c4ccccc4)cc(=O)n3[nH]2)cc1 | -8.05% | -30.3% | 10.5% | 5.9% | 10.8% | -0.55%
9 | CSCCC(NC(=O)C(Cc1ccccc1)NC=O)C(=O)O (stereo not drawn) (For-Phe-Met-OH; configuration not given here) | -12.1% | -26.9% | -10.5% | 5.7% | 19.4% | -11.5%
10 | COc1ccccc1/C=C/C(=O)c1sc(-c2cccnc2)nc1C | 38.5% | 17.5% | 5.3% | 17.9% | 23.9% | 33.5%
11 | Cc1cccc(N=C2NC(=O)C(CC(=O)Nc3ccc(Cl)cc3C)S2)c1 (stereo not given) | 0.05% | -1.9% | 1.95% | 3.55% | 8.15% | 3%
12 | Clc1ccc(OCC(COc2ccc(Cl)cc2)(COc2ccc(Cl)cc2)COc2ccc(Cl)cc2)cc1 | -0.75% | 2.75% | -4.8% | 5.9% | -4.45% | 0.7%
13 | NC(=S)N=Nc1c(O)[nH]c2c(Cl)cc(Cl)cc12 | 6.7% | -14.2% | 28.6% | 7.15% | 13.8% | -8.95%
14 | CC(C)(C#N)CCCCC(C)(C)C#N | 3.1% | 0.7% | 1.2% | 11.8% | 12.4% | 3.8%
15 | CCC1(c2ccccc2)NC(=O)N(N)C1=O (stereo not given) | 0.4% | 28.5% | -8.8% | 9.05% | -0.75% | 1.85%
16 | O=CN(CCO)CCO | -1.6% | 1.25% | -3.5% | 11.1% | 7.35% | -4.2%
17 | O=C1c2ccccc2C(=O)N1CC(O)COc1cccc2ccccc12 (stereo not given) | -23.1% | -79.5% | -24.4% | -13.9% | 8.3% | -14.8%
18 | O=C(Nc1ccn(C2OC(CO)C(O)C2O)c(=O)n1)Nc1ccn(C2OC(CO)C(O)C2O)c(=O)n1 (stereo not given) | 22.5% | -17.6% | -4.95% | -35.8% | -1.2% | 17.6%
19 | COc1ccc(C(=O)Nc2c(N)ncnc2N)cc1 | 16.8% | 73.7% (active) | 35.1% | -3.6% | 16.5% | 15.1%
20 | CC(=O)c1ccccn1 | -8.7% | -31.4% | -13.8% | -7.3% | -22.8% | -26.6%

Row | Compound | growth inhibition [1] | growth inhibition [2] | growth inhibition [3] | growth inhibition [4] | growth inhibition [5] | growth inhibition [6]
21 | Nc1nc(NCc2ccccc2)cc(=O)[nH]1 | 3.35% | -20.8% | -5.25% | -0.4% | -20.8% | -2.75%
22 | CCCc1cc(OC(=O)c2c(O)cc(OC)cc2CCC)cc(O)c1C(=O)O | 35.1% | 44.1% | 15.9% | 49.2% | 32% | 24.5%
23 | C[N+]1(C)CCCC1 | 24.5% | 5.5% | 24.2% | 7.6% | 35.5% | 16.1%
24 | Cc1cc(C)c(NC(=O)Nc2cccc(Cl)c2)c(C)c1 | -0.85% | 17.3% | 1.7% | -4% | 3.35% | -17.1%
25 | N#C/C(=C\c1ccccn1)c1nc(-c2ccc(Cl)cc2)cs1 | -9.6% | -27.9% | -12.7% | -0.1% | 0.5% | -14.6%
26 | CSCCC(NC(=O)C(Cc1ccccc1)NC(=O)OCc1ccccc1)C(=O)O (stereo not drawn) (Cbz-Phe-Met-OH; configuration not given here) | 5.1% | -13.2% | -1% | -40.4% | -4.95% | 4.85%
27 | [N-]=[N+]=Nc1ccccc1C(=O)N1C(=O)c2ccccc2C(=O)N(C(=O)c2ccccc2N=[N+]=[N-])c2ccccc21 | 1.35% | 7.9% | 0.8% | 0.35% | 11.9% | -6.4%
28 | COC(=O)c1nc(N)nc(C(=O)OC)c1C(=O)c1cccs1 | -2.55% | -9.05% | -28.9% | -24.8% | -43% | -20.9%
29 | CCCCOC(=O)c1ccc(OC(=O)Nc2ccc(Cl)cc2)cc1 | 10.4% | 42.3% | 39% | -11.2% | 78.7% (active) | 30.2%
30 | COc1cc([N+](=O)[O-])ccc1NC(=O)C(Br)C(Br)C(=O)O (stereo not given) | -6.6% | 5.15% | -12.5% | -28.1% | -0.35% | 16.4%
31 | CCCCCOC(=O)OC(C)CNC(=O)C(C)OC(=O)OCCCCC (stereo not given) | -17.4% | -33.5% | -12.5% | -61.4% | -9.5% | -29.4%
32 | C=C(CCl)CCl | 42.4% | 12.2% | 39.1% | 12.5% | 46.3% | 36.5%
33 | COC(=O)/C(C#N)=C/c1cccnc1 | -10.1% | -7.65% | 6% | -61.1% | -5.45% | -15.7%
34 | CCCC1(CC)COC(c2ccc(C)cc2)OC1 (stereo not given) | 13.8% | 0.9% | -7.6% | 5.85% | 11.8% | 3.35%
35 | CCN(CC)C(=S)SCCC(N)=O | -12.4% | -13.8% | -2.8% | 9.15% | -1.25% | -0.65%
36 | CCN(CCO)CC(=O)c1ccc(Cl)c(Cl)c1 | 0.2% | -12.5% | -6.95% | -13.8% | 16.1% | -0.9%
37 | COc1ccc(C(c2cc3c(cc2O)OCO3)n2ccnc2)cc1 (stereo not given) | 9.45% | 11.8% | 12.3% | -55.5% | 12.1% | 4.9%
38 | CCc1ccc(NC(=S)NC(=O)C(C)Oc2ccccc2)cc1 (stereo not given) | 39.5% | 21.6% | 54.7% | 15.1% | 78.8% (active) | 8.9%
39 | CC(=Nc1ccccc1)Nc1ccccc1 | -5.45% | 3.3% | 18.1% | -20.6% | 4.7% | 48.1%
40 | O=C1/C(=C/c2ccc(Cl)c(Cl)c2)CCC/C1=C\c1ccc(Cl)c(Cl)c1 | 30.4% | -5.85% | 2.7% | 2.95% | -3.7% | 1.2%
